# CYP2C9 inhib: blockers of cytochrome P450 2C9 activity – biochemical, luminescence, ADME assay, primary screen | P11712 | CYP2C9 Supersomes, luciferin-H conversion | inhibition, % at 5 µM | 96,000 compounds, 20% hits | AID 777, 2007;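 active means blocking of liver enzyme CYP2C9 beyond about 50% at 5 µM, limit read from the data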
# CYP2C19 act: human CYP2C19 activators, primary screen, biochemical, luminescence; Cytochrome P450 2C19 (Homo sapiens), P33261; recombinant CYP2C19, luciferin-H EGE luminescence; stronger effect = higher value; 0 = fully inhibited enzyme, 1 = untreated enzyme; activation factor at 5 µM; 96,000 tested, under 10 active;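 active means activation factor of at least 2 at 5 µM in the primary screen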
# Target sequence (P33261 whole entry, looked up): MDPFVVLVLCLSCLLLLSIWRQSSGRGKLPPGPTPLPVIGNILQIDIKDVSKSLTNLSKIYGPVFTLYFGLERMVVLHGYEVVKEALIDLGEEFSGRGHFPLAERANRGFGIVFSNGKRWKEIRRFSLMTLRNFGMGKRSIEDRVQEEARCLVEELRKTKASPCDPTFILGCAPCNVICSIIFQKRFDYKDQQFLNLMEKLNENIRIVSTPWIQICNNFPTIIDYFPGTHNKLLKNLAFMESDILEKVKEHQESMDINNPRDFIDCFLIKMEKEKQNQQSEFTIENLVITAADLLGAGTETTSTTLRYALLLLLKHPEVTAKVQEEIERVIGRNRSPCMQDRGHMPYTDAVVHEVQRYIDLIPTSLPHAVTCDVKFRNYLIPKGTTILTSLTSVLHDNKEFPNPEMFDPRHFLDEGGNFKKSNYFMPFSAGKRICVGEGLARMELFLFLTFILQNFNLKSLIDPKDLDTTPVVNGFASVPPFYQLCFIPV
# CYP2C19 inh: blockers of cytochrome P450 2C19 activity – biochemical, luminescence, ADME assay, primary screen; P33261; CYP2C19 Supersomes, luciferin-H EGE luminescence, 30 min; inhibition, % at 5 µM; 96,000 compounds, 21% hits; AID 778, 2007;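 active means CYP2C19 inhibition above a set limit at 5 µM in the primary screen, cut at about 50% in these data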
# CYP2C9 act: human CYP2C9 activators, primary screen, biochemical, luminescence | recombinant CYP2C9, luciferin-H conversion; stronger effect = higher value; factor 1 = untreated enzyme, 0 = blocked | 96,000 compounds, 1.4% hits | Cytochrome P450 2C9 (Homo sapiens), P11712 | activation factor at 5 µM;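 active means activation factor of 2 or more for CYP2C9 at a 5 µM dose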
# Cav3 T inh: Cav3.2 calcium influx blockers – cell-based, Fluo-4 calcium fluorescence, FDSS, MLSMR library, primary screen; AID 449739, 2010; Cav3.2-expressing cells; stronger effect = lower value; B-score at 10 µM; 100,000 compounds, 4% hits; Voltage-dependent T-type calcium channel subunit alpha-1H (Homo sapiens), O95180;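 active means single-dose well whose peak fluorescence ratio is a statistical outlier from its plate by either plate-standardised score or position-corrected B-score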
# Hits are given with their value; . = inactive; / = not tested or not shown. Compounds with a hit are over-represented: about 27% of the library has one in this group of screens.
SMILES,CYP2C9 inhib,CYP2C19 act,CYP2C19 inh,CYP2C9 act,Cav3 T inh
COc1ccccc1OCC(=O)N(Cc1nc(-c2ccccc2)no1)C1CCCCC1,.,.,.,.,-8.13
Cn1nnnc1SCCNCc1ccc(Cl)cc1,.,.,84,.,.
Clc1ccc(CNc2nc(N3CCOCC3)nc(N3CCOCC3)n2)cc1,75.4,.,77.1,.,.
Cc1c(N=Cc2cc3c(cc2Cl)OCO3)c(=O)n(-c2ccccc2)n1C,.,.,.,.,.
CN(C)CCNC(=O)Cn1nc(C(F)F)cc1C1CC1,.,.,.,.,.
CCCCP(=O)(CCCC)Cc1ccccc1O,.,.,.,.,.
Cc1ccc(C)c(NC(=O)C2CC(O)CN2C(=O)OC(C)(C)C)c1 (centres undefined),.,.,.,.,.
O=C(CSc1nnc(-c2ccc(OC(F)F)cc2)o1)NCc1cccs1,.,.,64,.,.
CCOC(=O)CSc1nnc(CNC(=O)c2ccccc2OC)n1-c1ccc(OC)cc1,.,.,.,.,/
Cc1cc(C)c(OCCCCCNCCO)c(C)c1,86.9,.,.,.,.
COc1ccccc1N(CC(=O)Nc1ccc2c(c1)OCO2)S(=O)(=O)c1ccccc1,100,.,80,.,.
Cc1ccc(S(=O)(=O)NCc2cccnc2)s1,.,.,.,.,.
O=c1oc(/C=C/c2ccco2)nc2sc3c(c12)CCC3,.,.,.,.,/
CCN(CC)c1ccc(-c2c(C#N)c(N)nc(OC)c2C#N)cc1,54,.,.,.,.
CCNCCNc1ccc(Cl)cc1[N+](=O)[O-],/,/,/,/,.
CCC/C(O)=C1\C(=O)CC(C)(C)CC1=Nc1ccc(OC)cc1OC,94.7,.,96.9,.,.
CC1(C(=O)O)CCC(C(=O)NCCc2ccccc2)C1(C)C (centres undefined),.,.,.,.,.
COc1ccc(N(CC(=O)Nc2cccc(C)c2C)S(=O)(=O)c2c(C)n[nH]c2C)cc1,51,.,54,.,.
Cc1ccc(C23CC4CC(CC(NC(=O)N5CCN(C)CC5)(C4)C2)C3)cc1,.,.,.,.,.
CCOC(=O)C(CCCOc1ccc(C(C)CC)cc1)C(=O)OCC (centres undefined),71,.,.,.,.
COc1cccc(C(c2nnnn2CCc2ccccc2)N2CCN(c3ccccc3)CC2)c1OC (centres undefined),/,/,/,/,-4.17
Cc1ccc(-n2c(C)cc(C(=S)N3CCOCC3)c2C)cc1C,.,.,86.7,.,.
CCCNC(=O)c1c[nH]c2ccc(S(=O)(=O)N(C)c3ccc(OCC)cc3)cc2c1=O,82.8,.,.,.,.
CCC1CCC2(CC1)NNC(=S)NN2,.,.,.,.,.
O=C(Nc1ccc2ccccc2c1)c1cnccn1,.,.,56.5,.,.
SMILES,CYP2C9 inhib,CYP2C19 act,CYP2C19 inh,CYP2C9 act,Cav3 T inh
COc1ccc(OC)c(/C=N/N(C)c2ccccc2)c1,56,.,67,.,.
Cn1c(SCC(=O)N2c3ccccc3Sc3ccccc32)nnc1-c1ccco1,69.8,.,67.7,.,.
CC1=C(C(=O)NC2CCC(C)CC2)C2(CCC(C)CC2)OC1=O (centres undefined),.,.,.,.,.
CN1C=CC2=C(C#N)C(N)C(C#N)(C#N)C(c3ccccc3)C2C1 (centres undefined),.,.,.,.,/
COc1ccccc1N1CCN(CC(=O)NCC2CCCO2)CC1 (centres undefined),/,/,/,/,.
Cn1nnnc1SCCNCc1cccnc1,.,.,.,.,.
O=C(c1ccc([N+](=O)[O-])cc1)N(Cc1ccc(Cl)cc1)N1C(=O)CCCC1=O,.,.,51,.,.
COc1ccc(CCNC(=O)CCC2COc3ccccc3O2)cc1OC (centres undefined),68,.,.,.,.
NC(=O)CC(NC(=O)c1cccc(Br)c1)c1ccc(NCCN2CCOCC2)c([N+](=O)[O-])c1 (centres undefined),/,/,/,/,.
O=S(=O)(Nc1cccc2ccccc12)N1CCCC1,.,.,68,.,.
CSC1=C(C#N)C(c2ccccc2C)C(C#N)=C(N)N1 (centres undefined),99,.,86,.,.
COc1ccc(-n2ccnc2SCC(=O)Nc2ccc(OC)cc2OC)cc1,.,.,92,.,.
COC(=O)c1sccc1OC(C)C(C)=O (centres undefined),.,.,.,.,.
CCCn1nnnc1SCC(=O)NCc1ccc2c(c1)OCO2,53,.,66,.,.
O=C(COc1cccc(NC(=O)c2ccco2)c1)c1ccccc1,.,.,.,.,.
Cc1ccc(OCC(=O)NC2CCS(=O)(=O)C2)cc1 (centres undefined),.,.,.,.,-4.7
COc1cc2c(cc1OC)C[N+](C)(C)CC2,/,/,/,/,.
Cc1ccnc(NC(=O)C2CCCN(S(=O)(=O)c3cnc[nH]3)C2)c1 (centres undefined),58.3,.,.,.,.
Cc1[nH]nc2c1C(c1ccc(F)cc1)C1=C(CC(C)(C)CC1=O)N2 (centres undefined),.,.,.,.,.
CN(C)/C=C(/C(=O)c1ccc(Cl)cc1Cl)S(=O)(=O)c1ccccc1,63,.,.,.,.
COn1c(SCc2ccc(C)cc2C)nc2ccccc2c1=O,93.3,.,73.0,.,.
CCCC1S/C(=N/N=C/c2ccc(C)cc2)N(Cc2ccc(OC)cc2)C1=O (centres undefined),.,.,.,.,.
CCn1c(SCC(=O)O)nnc1C1CCCCC1,.,.,.,.,.
COC(=O)c1cc(C)sc1NC(=O)c1cccnc1,.,.,.,.,.
CC(=O)Nc1cccc(N(C)S(C)(=O)=O)c1,.,.,.,.,.
O=C(NCc1ccccc1)NC(=O)c1ccccc1,.,.,.,.,.
COc1ccc(N(CC(=O)N2CCc3ccccc3C2)S(=O)(=O)c2c(C)[nH]c(=O)[nH]c2=O)cc1,.,.,.,.,.
COc1cc(SC)ccc1C(=O)Nc1ccccc1C#N,.,.,.,.,.
CN(C)/C=C(/C(=O)c1ccc(Cl)cc1)S(=O)(=O)c1ccc(Cl)cc1,.,.,62,.,/
COc1ccc(C2Nc3ccccc3C(=O)N2Cc2ccco2)cc1COc1ccccc1F (centres undefined),99,.,90,.,-5.2

# Source: PubChem
